Measured values published in PubChem BioAssay (NCATS).
Records with an inconclusive call do not appear. Entries that show only a call come without a potency. The source made the active and inactive calls. Unless noted, calls come from the whole dose curve; as a rule, active = well fitted curve in the direction sought with a large enough effect; inconclusive = small, poorly fitted or top-dose-only effect, or another doubt; inactive = no such curve, though single readings can be large; an effect the other way counts as inactive or inconclusive.

Assays:
[1] = qHTS to identify inhibitors of the type 1 interferon - major histocompatibility complex class I in skeletal muscle: primary screen against the NCATS LOPAC collection (AID 1347405); settings: iHSKM muscle cells, IFN-b-induced MHC-I HiBiT luminescence, 24 h; series mostly up to 45.9 µM;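 note: lytic HiBiT luminescence reporting HLA-B protein level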; note: potency is the fitted concentration of half-maximal effect
Method in brief: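 Luminescence from HiBiT fused to endogenous HLA-B in CRISPR-engineered human myoblasts served as the read-out. Cells received 4.0 ng/ml IFN-beta plus compound (seven concentrations, 1:4.3 steps, highest 46 uM final) for 24 hrs before lytic detection.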

[2] = qHTS for inhibitors of adenylyl cyclases using a fission yeast platform: a pilot screen against the NCATS LOPAC library (AID 1347410); settings: S. pombe CHP2027, fbp1-GFP fluorescence, 18 h; series mostly up to 57.5 µM
Method in brief: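 Read-out: fbp1-GFP fluorescence by laser scanning cytometry (488 nm laser), a gain of signal when AC/cAMP-PKA signalling is inhibited. Strain CHP2027 expressing AC9, GNAS and PDE4D2; compounds at up to 57 µM; 18 h, 30C.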

[3] = Validation qHTS assay for inhibitors of Activation Induced Cytidine Deaminase (AID): UDG Counterscreen signal (AID 1347427); settings: biochemical UDG counterscreen, fluorescence signal; series mostly up to 115 µM
Method in brief: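 Counterscreen read of UDG activity (2 U/mL, 4/3x) in the FRET deamination format with AID (1 uM, 4/3x), DJC20/DJC23 substrates (250 nM, 4x), 4 h at room temperature. NaOH stop, fluorescence at 560 ex/665 em.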

[4] = target: Single-stranded DNA cytosine deaminase (Homo sapiens) (UniProt Q9GZX7); assay: Validation qHTS assay for inhibitors of Activation Induced Cytidine Deaminase (AID): AID signal (AID 1347429); settings: Recombinant AID, FRET ssDNA deamination with UDG, fluorescence; series mostly up to 115 µM; note: potency is the fitted concentration of half-maximal effect
Chain of Single-stranded DNA cytosine deaminase (Homo sapiens) (Q9GZX7 whole entry, looked up): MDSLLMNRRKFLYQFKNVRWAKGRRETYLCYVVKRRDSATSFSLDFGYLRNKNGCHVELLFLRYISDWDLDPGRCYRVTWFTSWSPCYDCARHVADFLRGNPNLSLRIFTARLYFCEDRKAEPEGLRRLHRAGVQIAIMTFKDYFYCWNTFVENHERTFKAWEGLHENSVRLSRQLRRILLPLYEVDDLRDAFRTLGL
Method in brief: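 Fluorescence at 540 nm excitation and 590 nm emission reports ssDNA cytosine deamination by AID, with UDG in the same well. Compound-treated reactions ran 4 hr at room temperature with DJC20/DJC23 substrate, followed by 30 min NaOH treatment.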

[5] = qHTS for inhibitors of Rabies Virus screened against the NCATS CANVASS Library (AID 1347402; calls by dose curve); settings: Rabies virus infection cell assay; series mostly up to 91 µM
[6] = qHTS to identify inhibitors of the type 1 interferon - major histocompatibility complex class I in skeletal muscle: primary screen against the NCATS Mechanism Interrogation Plate v5.0 (MIPE) Libary (AID 1347411); settings: iHSKM cells + IFN-b, HiBiT-tagged MHC-I luminescence, 24 h; series mostly up to 45.8 µM; note: nearly all actives have a fitted effect of over 65% in size
Method in brief: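 Luminescence from HiBiT-tagged endogenous HLA-B*08:01 served as the MHC class I read-out. CRISPR-engineered C25cl48 human myoblasts received 4.0 ng/ml IFN-beta plus compound for 24 hrs, with an 11-point, 1:3 series topping at 46 uM final.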

SMILES: Oc1ccc2c3c1O[C@H]1c4oc5ccccc5c4C[C@@]4(O)C(C2)N(CC2CC2)CCC314 (some centres not stated)
- Potency [1]: inactive
- outcome [2]: inactive
- Potency [3]: inactive
- Potency [4]: inactive

SMILES: CN1C2CCC1CC(OC(c1ccccc1)c1ccccc1N)C2 (configuration not stated)
- Potency [1]: inactive
- outcome [2]: inactive
- Potency [3]: inactive
- Potency [4]: inactive

SMILES: C[C@H](N)CN1CCc2ccc(Br)cc21
- Potency [1]: inactive
- outcome [2]: inactive
- Potency [3]: inactive
- Potency [4]: inactive

SMILES: C[N+]1(C)CCOC(O)(c2ccc(-c3ccc(C4(O)C[N+](C)(C)CCO4)cc3)cc2)C1 (configuration not stated)
- Potency [1]: inactive
- outcome [2]: inactive
- Potency [3]: inactive

SMILES: COc1ccc2[nH]cc(CCN)c2c1
- outcome [5]: inactive
- outcome [2]: inactive
- Potency [3]: inactive
- Potency [4]: inactive

SMILES: CCS(=O)(=O)Nc1cccc(C(=C2CCCCC2)c2cnc[nH]2)c1
- Potency [1]: inactive
- outcome [2]: inactive
- Potency [3]: inactive
- Potency [4]: inactive

SMILES: O=C(NC1CN2CCC1CC2)c1cc2ccoc2cn1 (configuration not stated)
- Potency [1]: inactive
- outcome [2]: inactive

SMILES: Cc1[nH]c2ccc(O)cc2c1CCN
- Potency [1]: inactive
- outcome [2]: inactive
- Potency [3]: inactive
- Potency [4]: inactive

SMILES: CP(=O)(O)C1=CCNCC1
- Potency [1]: inactive
- outcome [2]: inactive
- Potency [3]: inactive
- Potency [4]: inactive

SMILES: c1ccc2c(N3CCNCC3)cccc2c1
- Potency [1]: inactive
- outcome [2]: inactive
- Potency [3]: inactive
- Potency [4]: inactive

SMILES: C[N+](C)(C)CC#CCOC(=O)Nc1cccc(Cl)c1
- Potency [1]: inactive
- outcome [2]: inactive
- Potency [3]: inactive
- Potency [4]: inactive

SMILES: NC(=O)COc1c(F)cc(SCCNS(=O)(=O)c2ccccc2)cc1F
- Potency [1]: inactive
- outcome [2]: inactive
- Potency [3]: inactive
- Potency [4]: inactive

SMILES: c1ccc2cc(CC3=NCCN3)ccc2c1
- Potency [1]: inactive
- outcome [2]: inactive
- Potency [3]: inactive
- Potency [4]: inactive

SMILES: CN1CCc2cccc(Cl)c2CC1
- Potency [1]: inactive
- outcome [2]: inactive
- Potency [3]: inactive
- Potency [4]: inactive

SMILES: NNC(=O)c1ccc(O)cc1
- Potency [1]: inactive
- outcome [2]: inactive
- Potency [3]: inactive
- Potency [4]: inactive

SMILES: O=c1ccc2[nH]cc(C3=CCNCC3)c2[nH]1
- Potency [1]: inactive
- outcome [2]: inactive

SMILES: CC(=O)c1c(O)c(C)c(O)c(Cc2c(O)c3c(c(C(=O)/C=C/c4ccccc4)c2O)OC(C)(C)C=C3)c1O
- Potency [1]: inactive
- outcome [2]: inactive
- outcome [6]: inactive
- Potency [3]: inactive
- Potency [4]: 31.6 µM (active)

SMILES: C=CCN1C[C@@H](C)N([C@H](c2ccc(C(=O)N(CC)CC)cc2)c2cccc(OC)c2)C[C@@H]1C
- Potency [1]: inactive
- outcome [2]: inactive
- Potency [3]: inactive
- Potency [4]: inactive

SMILES: CCCN1CCC[C@@H](c2cccc(O)c2)C1
- Potency [1]: inactive
- outcome [2]: inactive
- Potency [3]: inactive
- Potency [4]: inactive

SMILES: CNc1ccc2oc(C[C@H]3O[C@@]4(CC[C@H]3C)O[C@H]([C@H](C)C(=O)c3ccc[nH]3)[C@H](C)C[C@H]4C)nc2c1C(=O)O
- Potency [1]: 3.98 µM (active)
- outcome [2]: inactive
- Potency [3]: inactive
- Potency [4]: inactive

SMILES: C=CCN1CCC23c4c5ccc(O)c4O[C@H]2C(=O)CC[C@@]3(O)C1C5 (some centres not stated)
- Potency [1]: inactive
- outcome [2]: inactive
- Potency [3]: inactive
- Potency [4]: inactive

SMILES: CCN1C[C@@]2(COC)C3[C@@H](OC)C4[C@@H]1C3([C@@H]1C[C@]3(O)[C@H](OC(=O)c5ccccc5)[C@@H]1[C@]4(OC(C)=O)[C@@H](O)[C@@H]3OC)[C@H](OC)C[C@H]2O
- Potency [1]: inactive
- outcome [2]: inactive
- Potency [3]: inactive
- Potency [4]: inactive

SMILES: NC(Cc1cc(O)c(O)cc1O)C(=O)O (configuration not stated)
- Potency [1]: inactive
- outcome [2]: inactive
- Potency [3]: inactive
- Potency [4]: 3.98 µM (active)

SMILES: NNC(N)=O
- Potency [1]: inactive
- outcome [2]: inactive
- Potency [3]: inactive
- Potency [4]: inactive

SMILES: C[C@H]1C2Cc3ccc(O)cc3[C@@]1(C)CCN2CC1CC1
- Potency [1]: inactive
- outcome [2]: inactive

SMILES: N[C@@]1(C(=O)O)CC[C@@H](C(=O)O)C1
- Potency [1]: inactive
- outcome [2]: inactive
- Potency [3]: inactive
- Potency [4]: inactive

SMILES: Clc1ccc(N2CC3CCC(C2)N3)nn1
- Potency [1]: inactive
- outcome [2]: inactive
- Potency [3]: inactive
- Potency [4]: inactive

SMILES: CC1(C(=O)O)C2CCC(O2)C1(C)C(=O)O (configuration not stated)
- Potency [1]: 12.6 µM (active)
- outcome [2]: inactive
- Potency [3]: inactive
- Potency [4]: inactive

SMILES: NC(N)=Nc1ccc2[nH]c3c(c2c1)C[C@@]1(O)[C@H]2Cc4ccc(O)c5c4[C@@]1(CCN2CC1CC1)[C@H]3O5
- Potency [1]: inactive
- outcome [2]: inactive
- Potency [3]: inactive
- Potency [4]: 79.4 µM (active)

SMILES: O=C1C[C@@H]2OCC=C3CN4CC[C@]56c7ccccc7N1[C@H]5[C@H]2[C@H]3C[C@H]46
- outcome [5]: inactive

SMILES: N#CCCN
- Potency [1]: inactive
- outcome [2]: inactive
- Potency [3]: inactive
- Potency [4]: inactive

SMILES: Cc1cc([C@@H]2CCCN2C)on1
- Potency [1]: inactive
- outcome [2]: inactive
- Potency [3]: inactive
- Potency [4]: inactive

SMILES: CCCN(CCC)CCc1ccc(O)c(O)c1
- Potency [1]: inactive
- outcome [2]: inactive
- Potency [3]: inactive
- Potency [4]: inactive

SMILES: C[C@@H]1O[C@@H](O[C@H]2C[C@@H](O)[C@]3(CO)[C@@H]4C(CC[C@]3(O)C2)[C@@]2(O)CC[C@H]([C@@H]3COC(=O)C3)[C@@]2(C)C[C@H]4O)[C@H](O)[C@H](O)[C@H]1O (some centres not stated)
- Potency [1]: 1.12 µM (active)
- outcome [2]: inactive
- Potency [3]: inactive
- Potency [4]: inactive
